Source: PubChem BioAssay
A number with no mark means an inactive call. Active and inactive are the calls of the source. Rule as the data show it, unless noted: active = inhibition above about 31%; inactive = the rest.

Test: yeast transport mutant growth inhibition pilot in 384-well plates, post-Golgi transport modulator project (AID 636)
Conditions: absorbance 615 nm, about 18 h, stronger effect = higher value

SMILES | inhibition
Cn1c(-c2ccccc2)cnc1SCc1nc2ccccc2c(=O)[nH]1 | -2.53%
COc1ccc(N2C(=O)C(Cl)=C(N3CCCC3)C2=O)cc1 | -6.08%
Cc1ccc(-n2c(N)c(C(N)=O)sc2=S)cc1 | -3.24%
O=C(Nc1ccc(N2CCOCC2)c(Cl)c1)c1ccc(Br)o1 | -3.7%
NS(=O)(=O)c1ccc(CCNC(=O)c2cccnc2)cc1 | -4.46%
C[N+](C)(C)CCOP(=O)([O-])OC[C@H](O)CO | -2.99%
Cn1c(=O)[nH]c(=O)c2c1nc(N1CCc3ccccc3C1)n2CCSc1nc2ccccc2s1 | -5.48%
CCOC(=O)c1ccc(COC(=O)c2cc3ccccc3oc2=O)o1 | -5.89%
CCc1c(C)c2ccc(OCC(=O)OC)cc2oc1=O | -1.49%
Cc1c(NC(=O)C(C)Oc2ncnc3ccccc23)c(=O)n(-c2ccccc2)n1C (stereo not drawn) | -4.42%
COc1nc(OC)nc(N2CCC(C(=O)NCc3cccs3)CC2)n1 | -5.32%
CCCCOc1ccccc1C1C(C(N)=O)=C(C)Nc2nnnn21 (stereo not drawn) | -3.9%
O=C(NCCCN1CCN(Cc2ccccc2)CC1)C1CCN(c2nnc(-n3cccc3)s2)CC1 | -4.93%
CCN(CC)CCCNC1CCS(=O)(=O)C1 (stereo not drawn) | -3.42%
N#CC1=C(N)N2C(=C(C#N)C13CCCCC3)SC1CCCCC12O (stereo not drawn) | -3.01%
COc1ccccc1CNC(=O)C(C)NS(=O)(=O)c1ccccc1 (stereo not drawn) | -7.4%
O=C(CSc1ccc(-c2ccccc2)nn1)N1CCOCC1 | -6.44%
Cc1oc2cc3c(C(=O)OCCN(C)C)c(C)oc3cc2c1C(=O)OCCN(C)C | -3.95%
CCOc1cc(C2Nc3ccccc3C(=O)N2c2ccccc2OC)ccc1O (stereo not drawn) | -4.59%
O=C(c1cccc2c1C(=O)N(Cc1cccnc1)C2)N1CCN(c2ccccc2)CC1 | -4.93%

SMILES | inhibition
O=C(CSc1oc(-c2ccco2)nc1S(=O)(=O)c1ccccc1)NCC1CCCO1 (stereo not drawn) | 4.66%
Nc1cc(=O)[nH]c(SCC(=O)Nc2ccc(Br)cc2)n1 | -0.52%
CC1(C)S[C@@H]2[C@H](NC(=O)[C@H](N)c3ccccc3)C(=O)N2[C@H]1C(=O)O | -5.32%
CC(=O)Nc1nc(C)c(-c2csc(Nc3ccc(O)cc3)n2)s1 | -3.95%
O=C(CCn1c(=O)oc2ccccc21)N1CCCCCC1 | 0.95%
O=C(O)CCN(CCC(=O)O)c1nnc(SCc2ccccc2)s1 | -6.16%
CC(=O)OCC(=O)[C@@]12OC(C)(C)O[C@@H]1C[C@H]1[C@@H]3C[C@H](F)C4=CC(=O)C=C[C@]4(C)[C@@]3(F)[C@@H](O)C[C@@]12C | 0.65%
COC(=O)CCC(=O)CN | -1.3%
C=CCN=C1SCC(=O)N1S(=O)(=O)c1ccc(C)cc1 | -4.73%
O=C1c2ccccc2C(=O)N1CCN1CCCCC1 | 3.38%
CN(C)c1ccc(NC(=O)Nc2cccc(Cl)c2)cc1 | -6.71%
COC(=O)[C@H](C)NC(=O)Nc1cccc(C(F)(F)F)c1 | -0.96%
Cc1c(C=NCCOCc2ccccc2)cnn1C | 0%
COC(=O)c1cccc(Nc2cc(C)nc(-c3ccccc3O)n2)c1 | 0%
CCN(CC)C(=O)c1ccc(O)c(OC)c1 | -4.94%
CC(C)CN(CC(C)C)c1nc(N)c(C#N)c(CC#N)c1C#N | -5.6%
c1cnc(NCCNc2ncccn2)nc1 | -8.4%
C=CCn1c(SCC#N)nc2c(c1=O)C(C)(C)Cc1ccccc1-2 | -5.62%
COc1cc(NS(=O)(=O)c2ccc(N)cc2)ncn1 | -1.56%

Test: growth suppression of yeast trafficking mutant, preliminary HTS, modulators of trafficking downstream of Golgi apparatus project, 1536-format plate, OD 615 nm (AID 637; in the data active = inhibition above about 30%)
Conditions: yeast transport mutant growth, absorbance 615 nm, 18 h; stronger effect = higher value

SMILES | inhibition
Cn1c(-c2ccccc2)cnc1SCc1nc2ccccc2c(=O)[nH]1 | 4.18%
COc1ccc(N2C(=O)C(Cl)=C(N3CCCC3)C2=O)cc1 | -6.18%
Cc1ccc(-n2c(N)c(C(N)=O)sc2=S)cc1 | 0.73%
O=C(Nc1ccc(N2CCOCC2)c(Cl)c1)c1ccc(Br)o1 | 5.81%
NS(=O)(=O)c1ccc(CCNC(=O)c2cccnc2)cc1 | -0.91%
C[N+](C)(C)CCOP(=O)([O-])OC[C@H](O)CO | -5.17%
Cn1c(=O)[nH]c(=O)c2c1nc(N1CCc3ccccc3C1)n2CCSc1nc2ccccc2s1 | 2.9%
CCOC(=O)c1ccc(COC(=O)c2cc3ccccc3oc2=O)o1 | 0.65%
CCc1c(C)c2ccc(OCC(=O)OC)cc2oc1=O | 21.4%
Cc1c(NC(=O)C(C)Oc2ncnc3ccccc23)c(=O)n(-c2ccccc2)n1C (stereo not drawn) | -3.28%
COc1nc(OC)nc(N2CCC(C(=O)NCc3cccs3)CC2)n1 | -9.51%
CCCCOc1ccccc1C1C(C(N)=O)=C(C)Nc2nnnn21 (stereo not drawn) | 0.82%
O=C(NCCCN1CCN(Cc2ccccc2)CC1)C1CCN(c2nnc(-n3cccc3)s2)CC1 | -1.82%
CCN(CC)CCCNC1CCS(=O)(=O)C1 (stereo not drawn) | -4.52%
N#CC1=C(N)N2C(=C(C#N)C13CCCCC3)SC1CCCCC12O (stereo not drawn) | 8.91%
COc1ccccc1CNC(=O)C(C)NS(=O)(=O)c1ccccc1 (stereo not drawn) | -0.73%
O=C(CSc1ccc(-c2ccccc2)nn1)N1CCOCC1 | -4.73%
Cc1oc2cc3c(C(=O)OCCN(C)C)c(C)oc3cc2c1C(=O)OCCN(C)C | -10%
CCOc1cc(C2Nc3ccccc3C(=O)N2c2ccccc2OC)ccc1O (stereo not drawn) | 28.4%
O=C(c1cccc2c1C(=O)N(Cc1cccnc1)C2)N1CCN(c2ccccc2)CC1 | -1.09%

SMILES | inhibition
O=C(CSc1oc(-c2ccco2)nc1S(=O)(=O)c1ccccc1)NCC1CCCO1 (stereo not drawn) | -0.16%
Nc1cc(=O)[nH]c(SCC(=O)Nc2ccc(Br)cc2)n1 | -4.1%
CC1(C)S[C@@H]2[C@H](NC(=O)[C@H](N)c3ccccc3)C(=O)N2[C@H]1C(=O)O | 3.33%
CC(=O)Nc1nc(C)c(-c2csc(Nc3ccc(O)cc3)n2)s1 | -6.13%
O=C(CCn1c(=O)oc2ccccc21)N1CCCCCC1 | -1.64%
O=C(O)CCN(CCC(=O)O)c1nnc(SCc2ccccc2)s1 | -3.55%
CC(=O)OCC(=O)[C@@]12OC(C)(C)O[C@@H]1C[C@H]1[C@@H]3C[C@H](F)C4=CC(=O)C=C[C@]4(C)[C@@]3(F)[C@@H](O)C[C@@]12C | -1.83%
COC(=O)CCC(=O)CN | 5.67%
C=CCN=C1SCC(=O)N1S(=O)(=O)c1ccc(C)cc1 | 1.64%
O=C1c2ccccc2C(=O)N1CCN1CCCCC1 | -1.64%
CN(C)c1ccc(NC(=O)Nc2cccc(Cl)c2)cc1 | 4.55%
COC(=O)[C@H](C)NC(=O)Nc1cccc(C(F)(F)F)c1 | 30% (active)
Cc1c(C=NCCOCc2ccccc2)cnn1C | -0.48%
COC(=O)c1cccc(Nc2cc(C)nc(-c3ccccc3O)n2)c1 | 2.18%
CCN(CC)C(=O)c1ccc(O)c(OC)c1 | -5%
CC(C)CN(CC(C)C)c1nc(N)c(C#N)c(CC#N)c1C#N | -1.27%
c1cnc(NCCNc2ncccn2)nc1 | -3.82%
C=CCn1c(SCC#N)nc2c(c1=O)C(C)(C)Cc1ccccc1-2 | 3.71%
COc1cc(NS(=O)(=O)c2ccc(N)cc2)ncn1 | 2.5%
